# Hits are enriched below; roughly 3.5% of the tested compounds scored in any of these assays.
# Pf apPOL inh: Pf-apPOL DNA polymerase inhibition | AID 1794808 | 0.25% of 210,000 active | Recombinant Pf-apPOL, molecular beacon fluorescence, 1.5 h | inhibition, % at 10 µM
# mHTT-CaM PPI inh: inhibitors of human mutant huntingtin-calmodulin interaction | inhibition, % at 15 µM | P42858 | 3.6% of 190,000 active | AlphaScreen His-mHTT/GST-CaM binding, luminescence | AID 1671202;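 also: 0% = both proteins with DMSO and 100% = one protein alone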
# Starred values were filed as active, the others as inactive; i = inactive; · = no result shown. Rule as the data show it: active = inhibition above about 50%; inactive = the rest.
SMILES,Pf apPOL inh,mHTT-CaM PPI inh
Cc1cccc2sc(NC(=O)CN(C)S(=O)(=O)c3ccc(Br)s3)nc12,1.2,92.0*
COc1ccc(C2=NN(C(=O)CN3CCCCC3)C(c3ccccc3Cl)C2)cc1 (centres undefined),-0.8,9.4
O=c1c2cc(I)ccc2nc(/C=C/c2cccc([N+](=O)[O-])c2)n1CCO,5.7,5.6
COc1ccccc1Nc1nc(-c2c(C)nc3cc(C)ccn23)cs1,-0.9,76.3*
O=[N+]([O-])c1ccccc1/C=C/CN1CCN(c2cccc(Cl)c2)CC1,-2.8,59.3*
CC(=O)c1cccc(NC(=O)CN(C)S(=O)(=O)c2ccc3[nH]c4c(c3c2)CCCC4)c1,-2.4,27.7
CCN(C)c1ccc(/C=C(\C#N)c2[nH]nc(N)c2C#N)cc1,-3.2,28.8
CC(=O)NC1=NC(=O)/C(=C/c2c(C)n(Cc3ccc(F)cc3)c3ccccc23)S1,-2.9,100.0*
OC[C@@H]1[C@@H](c2ccc(F)cc2)C(c2ccccc2)=NN1c1ccccc1,-4.4,88.7*
O=C(Nc1ccc(Br)cc1)/C(=C1\Nc2ccc([N+](=O)[O-])cc2N1)[N+](=O)[O-],52.1*,16.0
CCn1nccc1C(=O)N1CCCC2(C1)Nc1ccccc1NC2=NCc1ccccc1 (centres undefined),-11.1,35.7
COc1ccc(N2CCN(c3cc(C(=O)N(C)C(C)C)c4ccccc4n3)CC2)cc1,-0.6,-5.6
COc1ccc(C2CC(=O)c3c(O)cc(O)cc3O2)cc1O (centres undefined),-0.2,·
Cn1nc(C(=O)NCc2ccc3c(c2)OCO3)c2c1CCN(C(=O)c1cccs1)C2,-0.3,11.4
O=C1C2=C(Nc3ccccc3SC2c2ccc(Br)cc2)c2ccccc21 (centres undefined),·,70.2*
Cc1[nH]nc(SCC(=O)Nc2cc(Br)ccc2O)c1[N+](=O)[O-],0.7,52.0*
CCNC(=O)CCC1CCN(c2cc(NCC)ncn2)CC1,2.9,3.5
Cn1nc(-c2nc(C3CC3)no2)c2c1CCN(S(=O)(=O)Cc1ccccc1)C2,-1.1,1.0
COc1ccc(CNC(=O)C2CCN(c3cc(=O)n(C)c(=O)n3C)CC2)cc1,-2.8,34.7
COc1ccc(-n2c(C)ccc2C)cc1Cl,-5.6,61.6*
COc1cccc(/C=C2\C(=O)Nc3ccc(Br)cc32)c1OC,4.2,89.0*
COC(CNC(=O)c1ccc(N2CCN(c3ccccn3)CC2)c([N+](=O)[O-])c1)OC,2.1,9.0
C=CCN1C(=O)C(O)(CC(=O)c2ccc([N+](=O)[O-])cc2)c2ccccc21 (centres undefined),-4.2,16.1
O=C1c2ccccc2C(=O)N1c1cccc(-c2csc(=Nc3ccccc3)n2CCO)c1,-1.3,31.0
CCc1nc2c(NC(=O)c3cc(F)cc(F)c3)cccn2n1,-3.0,-5.6
SMILES,Pf apPOL inh,mHTT-CaM PPI inh
CCCNC(=O)C1CCN(c2nc3ccsc3c(=O)n2-c2ccccc2)CC1,-3.8,3.3
Cc1sc2c(c1C)C(=O)NC1(N2)C(=O)N(Cc2ccccc2F)c2ccccc21 (centres undefined),16.5,53.0*
CCN1CCN(CC(=O)N2N=C(c3ccccc3Cl)CC2c2cccn2C)CC1 (centres undefined),-2.7,82.2*
CCOc1c(O)ccc(/C=C2\C(=O)Nc3ccc(Br)cc32)c1[N+](=O)[O-],-23.1,94.0*
Cc1cc(NC(=O)CCSc2ccccc2)n(C)n1,-5.4,-6.1
Cc1cc2c(c(C)c1Cl)[C@H](c1ccc3c(c1)OCO3)C[C@@H](c1ccccc1)O2,-6.6,10.0
O=[N+]([O-])c1ccc(N2CCCC2)cc1Sc1cccc2cccnc12,-1.9,101.0*
Cc1ccccc1C(=O)N1CCC(CCOc2ccncc2)CC1,-3.3,0.0
Nc1ccccc1SCC(=O)Nc1cc(C(F)(F)F)ccc1Cl,-0.7,·
O=C1c2ccccc2-c2onc3c(Cl)cc(O)c1c23,-1.1,53.0*
CCC[C@H]1[C@@H](OC(=O)NCc2ccccc2Cl)CC[C@@]23CCCN2C(=O)CCC[C@@H]13,-3.4,15.9
Cc1ccccc1C(=O)NCC(O)C1CCCCC1 (centres undefined),-1.6,-1.3
CCC(=O)Oc1ccc2c(c1)OC(=Cc1c(F)cccc1Cl)C2=O,-0.1,-1.1
Cc1cccc(CNC(=O)C2CCCN(c3nccc(C)n3)C2)c1 (centres undefined),1.3,-11.1
Cc1ccc(-n2c(C)nc3cc(C(=O)NCc4ccccn4)ccc32)c(C)c1,46.7,13.0
CN(C)c1ccc(C(=O)Nc2cc(-c3ccccn3)no2)cc1,-14.5,-5.0
O=C(CN(c1ccccc1)S(=O)(=O)c1ccc(Cl)cc1)N1CCCCCC1,7.4,-6.3
O=C(O/N=C1\CCSc2ccccc21)c1ccc(Cl)c(Cl)c1,-6.6,i
NS(=O)(=O)c1ccc(NC(=O)CSc2nnc(-c3ccco3)c(-c3ccco3)n2)cc1,-0.6,40.0
O=C(NC1=NCCS1)c1ccc2nc(-c3ccco3)c(-c3ccco3)nc2c1,-3.9,71.6*
CNC(=O)c1[nH]c2ccccc2c1N1CCCC1=O,-0.4,-3.3
CC(C)(O)c1nc(-c2ccccc2)nn1-c1ccccc1,4.1,-7.1
CCOc1ccc(C(=O)Nc2cccc(C)n2)cc1OCC,-4.1,1.0
O=S(=O)(Nc1cccc2cccnc12)c1cc(Cl)c(Cl)cc1Cl,-74.6,·
Oc1c(Br)cc(Br)cc1C=Nc1ccc(F)cc1,·,4.9
SMILES,Pf apPOL inh,mHTT-CaM PPI inh
Cc1cccc(Nc2nccc(C3CCCN(C(=O)c4ccc(C#N)cc4)C3)n2)c1 (centres undefined),-4.7,14.4
CN(C)c1ccc(CN2CCc3nc(N4CCN(c5ncccn5)CC4)ncc3C2)cc1,-3.1,99.9*
Oc1c(C=NCCc2ccccc2)[nH]c2ccc(Br)c(Cl)c12,-1.4,86.0*
Cc1nc(-c2nnc(SCC(=O)c3ccccc3)o2)cs1,-4.4,·
COc1cc([N+](=O)[O-])cc(C=Nc2cccc(Cl)c2Cl)c1O,8.0,10.0
O=C1NCCc2c1[nH]c1ccc(C#Cc3ccccc3)cc21,-31.2,97.1*
O=c1oc2c(-c3ccccc3[N+](=O)[O-])cc(O)cc2s1,43.4,61.0*
COC(=O)C1C(=O)C2=C(CC1C)NC(C)=C(C(=O)OC1CCCC1)C2c1ccc(C)c([N+](=O)[O-])c1 (centres undefined),-2.4,30.3
CCc1ccc(N(CC)C(=O)c2ccc3[nH]c4c(c3c2)CN(C(C)=O)CC4)cc1,-2.3,68.3*
Cc1ccccc1-n1nc2c(c1NC(=O)c1ccco1)CSC2,-2.1,38.0
O=C1C(=O)N(CCCN2CCOCC2)C(c2ccco2)C1=C(O)c1ccncc1 (centres undefined),-7.2,-4.9
COc1cc(/C=C2/SC(c3ccc(C)cc3)=NC2=O)cc(OC)c1OC,0.4,-3.0
O=c1nc2n(-c3ccccc3F)c3ccc([N+](=O)[O-])cc3cc-2c(=O)[nH]1,2.6,6.0
Cc1cc(N2CCCCC2)nc2ccc(NC(=O)c3ccc(Cl)nc3)cc12,-2.7,6.0
CN1CCN(C(=O)c2nccn2Cc2ccccc2)CC1,-2.2,0.9
COc1ccc(N2CCN(C(=O)C3c4ccccc4CCN3C(=O)C3CC3)CC2)cc1 (centres undefined),-5.0,49.0
O=C1C(=O)N(Cc2ccc(F)cc2)c2ccc(Br)cc21,-1.4,70.0*
COc1cc(/C=C/c2ccc3cccc(O)c3n2)cc(OC)c1O,-1.7,74.0*
COc1cc(C2CC(=O)Oc3c(C(CCN4CCCC(C)C4)c4ccc(N(C)C)cc4)c(OC)cc(OC)c32)cc(OC)c1OC (centres undefined),-4.2,86.2*
COc1ccc(Cl)cc1NC(=O)c1c(NCc2cccnc2)sc2c1CCC(C)C2 (centres undefined),-19.2,78.0*
